Out of some 390,000 compounds screened, about 1,400 (0.36%) were called active. Roughly 2% stayed inconclusive and do not appear here. Shown is part of a subset that was picked to be rich in actives. A number with no mark means an inactive call. Calls come from the whole dose curve; as a rule, active = well fitted inhibition curve with a large enough effect; inconclusive = small, poorly fitted or top-dose-only effect; inactive = no such curve, though single readings can be large or run the other way.
biological target: Flap endonuclease 1 (Homo sapiens) (UniProt P39748); experiment: qHTS Assay for the Inhibitors of Human Flap endonuclease 1 (FEN1).; note: nearly all actives have a fitted effect of over 65% in size; details: Recombinant FEN1 flap cleavage, fluorescence, 15 min; series mostly up to 114 µM; activity change, negative = inhibition: at the top concentration
Source text: The major human flap endonuclease FEN1 is an efficient structure-specific enzyme that recognizes and cleaves a 5'-unannealed DNA flap. It belongs to the RAD2 family nucleases, which are involved in DNA metabolism and are highly conserved in prokaryotes and eukaryotes. FEN1 is a key enzyme in DNA replication, repair and maintenance of genomic stability. 5'-flap removal by FEN1 is critical for Okazaki fragment processing during lagging strand DNA synthesis, long-patch base excision repair (LP BER), and regulating or facilitating recombination events. […] Deletion of the yeast FEN1 gene, i.e. rad27, results in an increased frequency of short DNA (3-32 bp) repeats, micro- and mini-satellite formation, trinucleotide repeat expansion, spontaneous recombination events, and a severe growth defect in association with cell cycle arrest in late S/G2 phase. […] Cells from fen1-/- blastocysts show increased apoptotic cell death after ionizing radiation treatment, and chicken cells lacking the fen1 gene are hypersensitive to DNA alkylating agents, e.g. methylmethane sulfonate (MMS) and N-methyl-N'-nitro-N-nitrosoguanidine (MNNG), as well as hydrogen peroxide.
NIH Chemical Genomics Center [NCGC]
NIH Molecular Libraries Probe Centers Network [MLPCN]
Assay Submitter (PI): David Wilson, National Institute of Aging
Three uL of reagents (buffer in column 3 and 4 as negative control and 10 nM FEN1 in columns 1, 2, and 5-48) were dispensed into 1,536-well black solid-bottomed plate. Compounds (23 nL) were transferred via Kalypsys pin tool equipped with 1536-pin array (10 nL slotted pins, V&P Scientific, San Diego, CA). The plates were then incubated for 15 min at room temperature, and 1 uL substrate (50 nM final concentration) were added to start the reaction read twice at 0 min read and 15 min on ViewLux reader. Throughout the screen, reagent bottle and all liquid lines were chilled and made light-tight to minimize reagent degradation. All screening operations were performed on a fully integrated robotic system (Kalypsys, San Diego, CA) containing one RX-130 and two RX-90 anthropomorphic robotic arms (Staubli, Duncan, SC). Library plates were screened starting from the lowest and proceeding to the highest concentration, and a "double-dipping" step of the highest concentration was required to access higher concentrations of compounds. Vehicle-only plates, with DMSO being pin-transferred to the entire column 5-48 compound area, were inserted uniformly at the beginning and the end of each library in order to monitor for and record any shifts in the background, which can be affected by reagent dispensers or loss in enzyme activity overtime. Screening data was corrected, normalized, and concentration-effect relationships were derived by using publicly-available curve fitting algorithms developed in-house (http://ncgc.nih.gov/pub/openhts). A four parameter Hill equation was fitted to the concentration-response data by minimizing the residual error between the modeled and observed responses.
% is set by controls: 0 for no effect and ±100 for the full control effect; potency is the fitted concentration of half-maximal effect.

Flap endonuclease 1 (Homo sapiens), sequence (P39748 whole entry, looked up, the tested form may be a part): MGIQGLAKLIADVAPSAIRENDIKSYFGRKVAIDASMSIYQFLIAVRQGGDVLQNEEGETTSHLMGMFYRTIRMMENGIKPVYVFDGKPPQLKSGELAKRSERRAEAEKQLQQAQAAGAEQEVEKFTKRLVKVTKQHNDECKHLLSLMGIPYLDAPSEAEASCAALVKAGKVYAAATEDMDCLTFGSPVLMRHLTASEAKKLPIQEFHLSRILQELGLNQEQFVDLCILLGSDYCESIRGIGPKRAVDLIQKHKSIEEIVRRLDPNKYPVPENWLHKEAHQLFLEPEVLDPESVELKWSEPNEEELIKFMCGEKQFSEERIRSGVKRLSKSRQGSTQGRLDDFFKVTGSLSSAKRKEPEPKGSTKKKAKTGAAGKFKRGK

SMILES	activity change, negative = inhibition	Potency
CN(C)c1ccc(/C=C/c2c3ccccc3nc3ccccc23)cc1	-17%	–
COc1ccccc1Nc1cc(C(=O)NCCCN(C)C2CCCCC2)c2ccccc2n1	3.77%	–
O=C(NCc1ccccc1)c1cc(-c2cccc(Cl)c2)on1	4.6%	–
CCOC(=O)c1c(C)[nH]c(CCC(=O)NCCCN2CCN(c3cccc(Cl)c3)CC2)c1C	-10.7%	–
c1ccc(Cn2nnc3c(N4CCCCC4)ncnc32)cc1	14.5%	–
COc1ccc(-c2c(C)c3ccc(O)c(CN4CCN(C)CC4)c3oc2=O)cc1OC	-15.2%	–
C#CCOCCOCCOCCNc1nc(N2CCN(C(=O)[C@H](CCC(=O)O)n3cc(CN)nn3)CC2)nc(N2CCN(C(=O)[C@H](CCC(=O)O)n3cc(CN)nn3)CC2)n1	-21.9%	–
O=[N+]([O-])c1ccc(S(=O)(=O)N2CCN(c3nc(-c4ccccc4)nc4ccccc34)CC2)cc1	-12.2%	–
CCN1/C(=C/c2ccc3ccc(C)cc3[n+]2CC)Sc2ccccc21	–	50.1 µM (active)
CO[C@H]1O[C@@H]2O[C@@]3(C)CC[C@@H]4[C@@H](C)CC[C@@H]([C@H]1C)[C@@]24OO3	12.3%	–
CCOc1cc(C(=O)O)ccc1OCCOc1ccccc1	4.15%	–
Cc1cc(-c2n[nH]c(=S)n2/N=C/C(Br)=C/c2ccccc2)n[nH]1	-9.91%	–
Cc1ccc(Nc2nnc(-c3ccc(C)c(S(=O)(=O)N4CCCCC4)c3)c3ccccc23)cc1	-20.8%	–
Cc1cc(C)c2nc3nc(C)cc(C)c3c(N)c2c1	–	39.8 µM (active)
CC(C)(C)OC(=O)N(Cc1ccco1)S(=O)(=O)c1ccccc1Br	-3.86%	–
CCN(CC)c1nc(C#N)nc(OC)n1	11.1%	–
CCc1ccc(NC(=O)CN2C(=O)C(c3ccccc3)=NC23CCCCCC3)cc1	-26.4%	–
O=[N+]([O-])c1ccc(/C=C/c2ccc3cccnc3c2)cc1	-2.17%	–
COc1cc(OC)c2c(C)cc(=O)oc2c1C(CCN1CCCCC1)c1ccc(N(C)C)cc1 (stereo not given)	-18.3%	–
SCc1nc2ccc(Cl)cc2[nH]1	3.96%	–
CN(C)c1ccc(/C=C/c2sc3ccccc3[n+]2CCCCBr)cc1	–	50.1 µM (active)
Nc1ccccc1SC(C[N+](=O)[O-])c1ccccc1 (stereo not given)	–	15.8 µM (active)

SMILES	activity change, negative = inhibition	Potency
CN(C)c1ccc(/C=C2\C=Cc3ccccc32)cc1Br	-23.9%	–
COc1cccc2sc3cc(NCC[C@@H]4CCCN4C)ccc3c(=O)c12	–	50.1 µM (active)
COc1cc(C(=O)Nc2ccc(-n3c(C)nc4ccccc4c3=O)cc2)cc(OC)c1OC	-0.707%	–
CN1CCN(/[N+]([O-])=N/Oc2ccc([N+](=O)[O-])cc2[N+](=O)[O-])CC1	-16.6%	–
OCC(O)C(O)C(O)C(O)C=Nc1ccc(/C=C/c2ccnc3ccccc23)cc1 (stereo not given)	5.86%	–
Cn1cccc1/C=C1\SC(=S)N(NC(=O)c2ccc(Cl)cc2)C1=O	3.67%	–
Cc1cccc(-c2nnc(SC(C)C(=O)Nc3ccccc3)n2C)c1 (stereo not given)	-6.04%	–
CC(C)(C(=O)NO)c1ccccc1	-6.25%	–
C[C@@H]1CC[C@@]2(OC1)O[C@H]1C[C@H]3[C@@H]4CC=C5C[C@@H](O)[C@H](O)C[C@]5(C)C4CC[C@]3(C)[C@H]1[C@@H]2C (stereo not given in full)	13.5%	–
O=S(=O)(Nc1cccc2cccnc12)c1cccc2cccnc12	2.67%	–
C[C@]12CC[C@H](O)CC1=CCC1C2CC[C@@]2(C)C1CC[C@@H]2NC(=O)CCC(=O)O (stereo not given in full)	2.34%	–
CC1(C)Cc2ccccc2-c2c[nH]c(=O)n21	1.92%	–
CCN(CC)C(=O)CSC(Nc1cccc(F)c1)=C(C#N)C#N	-0.693%	–
O=c1cc(-c2ccccc2)n2c(SCc3ccccc3)nnc2[nH]1	-5.27%	–
O=C(NCc1ccccc1)C(=O)NCC(c1ccco1)S(=O)(=O)c1ccc(Cl)cc1 (stereo not given)	15.8%	–
CCOc1cccc(/C=N/N2C(=O)CSC2=S)c1O	1.58%	–
CCOC(=O)c1c(Cc2ccc(Cl)cc2)c[nH]c1C	–	89.1 µM (active)
Cc1ccc(-c2nnc(Nc3ccc(C(=O)N(C)C)cc3)c3ccccc23)cc1S(N)(=O)=O	-12.6%	–
Cc1ccc(C)c(N2CCN(CCCNC(=O)Nc3ccc(Cl)cc3)CC2)c1	-5.33%	–
COc1ccc(CCNc2ncnc3c2cnn3-c2ccc(C)cc2)cc1	-15.5%	–
O=C1c2ccccc2C(=O)N1c1ccc(S(=O)(=O)N2CCOCC2)c2ccccc12	-19.7%	–
CCCC(=O)N1CCN(c2nc3c(OC)ccc(C)c3s2)CC1	-8.18%	–

SMILES	activity change, negative = inhibition	Potency
C#CCOCCOCCOCCNc1nc(N2CCN(C(=O)Cn3cc(CCO)nn3)CC2)nc(N2CCN(C(=O)[C@H](CCCCN)n3cc(CCCC)nn3)CC2)n1	16.4%	–
CC(=O)c1ccc[n+](C(C)CCC(C)[n+]2cccc(C(C)=O)c2)c1 (stereo not given)	-9.54%	–
CCCCCCC1(C)NC(c2ccc3c(c2)OCO3)=CC(c2ccccc2O)N1 (stereo not given)	-17.3%	–
C=CCn1c(=S)[nH]c2scc(-c3ccco3)c2c1=O	–	39.8 µM (active)
O=C1C(Cl)=C(Oc2ccccc2)C(=O)c2ccccc21	–	56.2 µM (active)
COc1cc2nc(Cl)nc(NC3CC3)c2cc1OC	-7%	–
CC1CCCN(C(=O)c2cc(-c3ccco3)nc3ccccc23)C1 (stereo not given)	3.33%	–
CCOC(=O)c1sc2nc(CSCC(=O)OCc3ccc(C(=O)OC)o3)[nH]c(=O)c2c1C	-1.9%	–
N#Cc1ccc[n+](CC(=O)c2ccc(O)c(O)c2)c1	–	2 µM (active)
CN(C)CCNC(=O)c1ccc(Cl)c2cc3ccccc3nc12	–	11.2 µM (active)
Cc1ccc(Cl)cc1NC(=O)/C(C#N)=C\c1cn(Cc2ccc(F)cc2)c2ccccc12	–	89.1 µM (active)
COc1ccc2c(c1)c(=Cc1ccc(N(C)C)cc1)c1cc(-c3ccccc3)[n+](C)n12	–	4.47 µM (active)
CC1(OC(=O)CCc2ccccc2)C(=O)C=C2C=C(c3ccc(C#N)cc3)N(CCc3ccccn3)C=C2C1=O (stereo not given)	6.95%	–
CN(C(=O)COC(=O)c1cc(-c2ccco2)nc2ccccc12)C1CCS(=O)(=O)C1 (stereo not given)	–	50.1 µM (active)
Cc1ccc(S(=O)(=O)c2c(Nc3cccc(Cl)c3)sc(C(=O)c3ccc4c(c3)OCO4)c2N)cc1	-1.24%	–
COc1ccc(C2Nc3ccc(NC(=O)COC(C)=O)cc3C(=O)N2Cc2ccccc2)cc1COc1ccc(NC(C)=O)cc1 (stereo not given)	-3.55%	–
O=C(C1COc2ccccc2O1)N(Cc1cccnc1)c1nc2c(F)cc(F)cc2s1 (stereo not given)	-15%	–
Cc1ccc(NC(=O)CN2C(=O)C(c3ccc(F)cc3)=NC23CCCCCC3)c(C)c1	–	89.1 µM (active)
CC(=O)OC1CCC2(C)C(=CCC3C4CC(=O)N(O)C(=O)C4(C)CCC32)C1 (stereo not given)	–	3.16 µM (active)
O=C1CCC[C@@H]2C[C@@]3(C[C@@H]4CCN1[C@H]24)Nc1ccccc1NC3=NCc1ccccc1	-1.02%	–
Cc1[nH]c2ccccc2c1C(=O)C(=O)N(C)c1ccccc1	-1.9%	–

Reference: PubChem BioAssay AID588795 (National Center for Advancing Translational Sciences (NCATS), 2011)
